# Screening results: PubChem, National Center for Advancing Translational Sciences (NCATS)
# Compounds with a hit are over-represented: about 19% of the library has one in this group of screens.
# Shiga inhibitor: A qHTS for Small Molecule Inhibitors of Shiga Toxin. Vero cells, Shiga toxin protein synthesis inhibition reporter. inhibition, % at 38.7 µM. 290,000 compounds, 9.2% hits; in the data active means inhibition mostly above about 28%, no sharp cut-off; inactive means mostly below about 43%; further: 0% is about no effect
# Cycloheximide cs: Cycloheximide Counterscreen for Small Molecule Inhibitors of Shiga Toxin | cell reporter, cycloheximide protein synthesis inhibition counterscreen | max response, % | 300,000 compounds, 12% hits | AID 2314, 2010; in the data active means max response mostly above about 13%, no sharp cut-off; inactive means mostly below about 14%; further: read at 38.3 µM for the half of the compounds with a filed dose; 0% is about no effect
# LASV entry inh: qHTS for Inhibitors of binding or entry into cells for Lassa Virus. Lassa virus pseudotype entry inhibition, cell reporter. Potency, µM (titrated, usually from 37.9 µM), inactives show at the top dose activity change, negative = inhibition, usual class: inhibitors. 300,000 compounds, 1.2% hits. AID 540256, 2011; calls by dose curve; tested in HEK293 cells; further: potency means the concentration at half of the fitted maximal effect; on the % scale 0 is the no-effect control and ±100 the full control effect; nearly all actives have a fitted effect of over 50% in size
# Pf growth 96h: Primary qHTS for delayed death inhibitors of the malarial parasite plastid, 96 hour incubation | P. falciparum luciferase reporter growth, 96 h | Potency, µM (highest dose often 28.7 µM), inactives show at the highest dose activity change, negative = inhibition, usual class: inhibitors | 320,000 compounds, 6.9% hits | AID 504834, 2011; further: potency means the concentration at half of the fitted maximal effect; on the % scale 0 is the no-effect control and ±100 the full control effect
#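 Plates of compound plus infected erythrocytes (2% hematocrit, 0.05% parasitemia final) incubate 96 hours, 37 C, 5% CO2. Detection reagent added; reduced luminescence from the parasites' luciferase reporter flags inhibition.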
# Pf growth 48h: Primary qHTS for delayed death inhibitors of the malarial parasite plastid, 48 hour incubation | 310,000 compounds, 5.9% hits | Potency, µM (titrated, usually from 28.7 µM), for inactives: top-dose activity change, negative = inhibition, actives largely listed as inhibitors | P. falciparum luciferase growth in erythrocytes, 48 h | AID 504832, 2011; further: potency means the concentration at half of the fitted maximal effect; on the % scale 0 is the no-effect control and ±100 the full control effect
#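 Erythrocytes infected with P. falciparum carrying an integrated firefly luciferase reporter (2% hematocrit, 0.1% parasitemia final) were exposed to compounds in RPMI 1640 with 0.5% Albumax at 37 C, 5% CO2. Growth inhibition was scored as reduced luminescence.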
# Marburg entry inh: qHTS for inhibitors of binding or entry into cells for Marburg Virus | Potency, µM (series often up to 37.8 µM), for inactives: top-dose activity change, negative = inhibition, most hits filed as inhibitors | AID 540276, 2011 | 300,000 compounds, 1.8% hits | Marburg virus pseudotyped entry inhibition, cell reporter; calls by dose curve; tested in HEK293 cells; further: potency means the concentration at half of the fitted maximal effect; on the % scale 0 is the no-effect control and ±100 the full control effect
# An asterisk follows results filed as active; ? = inconclusive; . = no result given; [ ] = dose if it differs, or a comment. Unless noted, the call rests on the fitted dose curve; in most records, active means well fitted inhibition curve with a large enough effect; inconclusive means small, poorly fitted or top-dose-only effect, or another doubt; inactive means no such curve, though single readings can be large or run the other way.
SMILES,Shiga inhibitor,Cycloheximide cs,LASV entry inh,Pf growth 96h,Pf growth 48h,Marburg entry inh
Cn1c(NCCCN2CCOCC2)nc2c1c(=O)n(Cc1ccc(Cl)cc1)c(=O)n2C,-6,1,-2%,2%[5.75 µM],?,?
Cc1ccc(-c2nc(-c3ccncc3)no2)c(Cl)c1,.,35*,.,-29%,93%,.
CCO[C@H]1OC(C(=O)N2CCN(Cc3ccc4c(c3)OCO4)CC2)=C[C@@H](c2csc3ccccc23)[C@@H]1CCCO,4,1,.,?,12µM*,.
O/N=C/c1ccc(OCC(O)COc2ccc(/C=N/O)cc2)cc1,-8,-2,0%,?,.,-2%
c1cc(-c2noc(CCC3CCCC3)n2)ccn1,15,17*,-1%,?,?,1%[46.1 µM]
O=C(Cc1ccc(Cl)cc1)N/N=C/c1cccs1,6,-4,.,?,0%,.
COc1ccccc1NC(=O)CSc1nnc2ccc(-c3cccnc3)nn12,-8,-6,2%,20%,-29%,-1%
CCOC(=O)C1=C(C)Nc2ccccc2S1,31*,23*,-1%[46.1 µM],-5%,58%,20%[46.1 µM]
CCc1ccc(OCC(=O)NC(C)(C)C)cc1,44*,23*,19%,45%,43%,0%
O=C(Nc1cccc(C(=O)O)c1)/C(=C\c1ccc2c(c1)OCO2)NC(=O)c1ccccc1,2,-2,14%[46.1 µM],?,-1%,-1%[46.1 µM]
CCCc1cc(=O)[nH]c(SCc2nc3ccccc3o2)n1,-6,3,2%,?,14%,12%[46.1 µM]
CCOC(=O)c1c(C)c(C(=O)NCc2ccco2)c(C)n1CC,7,4,11%[46.1 µM],42%,-20%,-5%[46.1 µM]
NC(=O)c1cc(C(=O)Cc2ccccc2)c[nH]1,29,-3,?,8%,31%,29%
CCOC(=O)c1cc2c(ccn2C)n1CC(=O)N1CCN(c2ccccc2)CC1,8,3,-3%,29%,?,-14%
COc1cc(C(=O)Nc2ccc(N(C)C)cc2)c([N+](=O)[O-])cc1OC,107*,41*,-1%,8%,76%,-10%[46.1 µM]
CCOc1cc(CNCc2ccccn2)ccc1OCC(=O)NC1CCCCC1,26,5,10%,?,.,2%
COC(=O)CCC(=O)COc1ccc(OC)cc1C#N,40,23*,?,260%,237%,18%[46.1 µM]
CCOC(=O)Cc1ccc(NC(=O)c2ccc(C(C)(C)C)cc2)cc1,35,26,13µM*,.,4.1µM*,13µM*
CCOC(=O)[C@H]1[C@H]2COc3ccccc3[C@@H]2N2C(=O)c3cc(OC)ccc3NC(=O)[C@@]12C,.,.,.,?,5.2µM*,.
Cc1ccnc(NS(=O)(=O)c2ccc(NC(=O)C(C)(C)C)cc2)n1,-2,-2,.,48%,1.9µM*,.
COc1ccc(NC2=NC(C)(C)CS2)cc1,70*,28*,10%[46.1 µM],0%,70%,1%[46.1 µM]
CCN(CC)CCN1C(=O)C(=O)/C(=C(/O)c2c(C)[nH]c(C(=O)OC)c2C)C1c1cccs1 (stereo not drawn),24,23*,4%,44%,.,-2%
O=C(Nc1nonc1NC(=O)c1cccs1)c1cccs1,20,5,8.9µM*,-15%,6%,?
CCC(=O)Nc1nc(C)nc(C)c1C(C)=O,-23,-3,2%,87%,10%,9%
CSCc1c(C(=O)Nc2ccc3c(c2)OCO3)oc2ccccc12,60*,19*,-19%[46.1 µM],25%,6%,-1%[46.1 µM]
COc1ccc(NS(=O)(=O)c2cc(C(=O)N3CCN(C(C)=O)CC3)ccc2Cl)cc1,-8,3,-23%[46.1 µM],?,13%,-12%[46.1 µM]
C=CCn1c(=O)c2ccccc2n2c(SCC(=O)Nc3sc(C)c(CC)c3C(=O)OCC)nnc12,-7,-2,?,12%,12%,?
Cc1onc(-c2ccccc2Cl)c1C(=O)N(C)C1CCCCC1,-2,-1,.,?,.,.
COc1ccc(CN(C(=O)c2snc(C(N)=O)c2N)C(CC(C)C)C(=O)NC2CCCCC2)cc1 (stereo not drawn),5,-4,?,?,12µM*,?
Cc1ccn(CCC(=O)Nc2ccc3c(c2)OCO3)n1,73*,24*,.,-6%,-11%,.
